Several values for one entry are separate records, joined by “and”; a condition that tells them apart may be missing. Equal values may be shown once. Records with an inconclusive call do not appear. Where a call stands in place of a potency, no number is given. Activity calls are given as the source filed them. Calls come from the whole dose curve; as a rule, active = well fitted inhibition curve with a large enough effect in the repeat runs; inconclusive = weak or mixed curves; inactive = no such curve, though single readings can be large or run the other way.
Target: Cytochrome P450 2C9 (Homo sapiens) (UniProt P11712)
Assay: Cytochrome P450 family 2 subfamily C member 9 (CYP2C9) small molecule antagonists: luciferase biochemical (cell-free) qHTS assay (AID 1645842); note: nearly all actives have a fitted effect of over 55% in size
Details: P450-Glo CYP2C9 enzyme assay, luciferin luminescence; series mostly up to 57.4 µM
Experimental: National Center for Advancing Translational Sciences [NCATS] Assay Overview: Cytochrome P450 (CYP) enzymes are membrane-bound hemeproteins that play a key role in metabolism of drugs and xenobiotics. Assaying the effect of chemicals on CYP isozymes is useful to minimize the adverse drug reactions and toxicities in drug development process. Chemical compounds were tested for their effect on CYP enzyme activities by using P450-Glo (TM) screening systems (Promega Corporation, Madison, WI). These systems provide a luminescent method containing proluciferin substrates and are converted to luciferin products by CYP isozymes. The luciferin products formed are detected with a luciferin detection reagent, and the amount of light produced is proportional to CYP activity. P450-Glo (TM) CYP2C9 screening system (Catalog. No. V9790) was used to detect the compounds that interfere in CYP2C9 activity.
Assay Protocol Summary: Two ul of enzyme-substrate mix supplemented with 0.4% Bovine Serum Albumin was dispensed into medium binding white/solid 1536-well plates (Greiner Bio-One North America Inc., Monroe, NC) using a Flying Reagent Dispenser (FRD, Aurora Discovery, San Diego, CA). […] The assay plates were incubated at room temperature for 10 min. Then 2 ul of NADPH regeneration solution was added to each well of the assay plates using an FRD and incubated at 37C for 1 h. The reaction was stopped by adding 4 ul of detection reagent using an FRD and after 20 min incubation at room temperature, the luminescence signal was measured using a ViewLux plate reader (Perkin Elmer, Shelton, CT). Data were expressed as relative luminescence units.
Potency is the fitted concentration of half-maximal effect.

Sequence of Cytochrome P450 2C9 (Homo sapiens) (P11712 whole entry, looked up): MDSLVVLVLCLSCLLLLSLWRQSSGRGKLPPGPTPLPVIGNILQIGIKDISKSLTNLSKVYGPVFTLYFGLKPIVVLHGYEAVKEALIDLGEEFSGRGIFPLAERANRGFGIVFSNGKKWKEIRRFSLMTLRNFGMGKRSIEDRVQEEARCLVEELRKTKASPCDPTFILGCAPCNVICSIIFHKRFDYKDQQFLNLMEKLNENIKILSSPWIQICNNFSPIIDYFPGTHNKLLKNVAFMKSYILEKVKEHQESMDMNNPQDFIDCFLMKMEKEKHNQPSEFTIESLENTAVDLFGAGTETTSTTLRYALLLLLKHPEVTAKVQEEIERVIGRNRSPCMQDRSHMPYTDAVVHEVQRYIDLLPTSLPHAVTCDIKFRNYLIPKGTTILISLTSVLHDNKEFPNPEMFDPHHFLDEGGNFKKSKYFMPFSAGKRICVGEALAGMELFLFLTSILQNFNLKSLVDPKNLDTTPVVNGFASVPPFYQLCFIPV

SMILES	Potency
Cl/C(=C\n1cncn1)c1ccc(Cl)cc1Cl	11 µM (active)
COc1cc(N)c(Cl)cc1C(=O)NC1CCN(Cc2ccccc2)CC1	inactive
C#C[C@]1(O)CC[C@H]2[C@@H]3CCc4cc(OC)ccc4[C@H]3CC[C@@]21C	6.92 µM (active) and 4.25 µM (active)
NS(=O)(=O)Cc1noc2ccccc12	inactive
CCCCCCCCCCCCCCCCO	inactive
CCOc1ccccc1OCCN[C@H](C)Cc1ccc(OC)c(S(N)(=O)=O)c1	inactive
C#C[C@]1(OC(C)=O)CC[C@H]2[C@@H]3CCC4=C/C(=N/O)CC[C@@H]4[C@H]3CC[C@@]21CC	952 nM (active) and 7.76 µM (active)
CC1(COc2ccc(CC3SC(=O)NC3=O)cc2)CCCCC1 (stereo not given)	inactive
C[C@@H](O)[C@H]1C(=O)N2C(C(=O)O)=C(S[C@@H]3CN[C@H](CNS(N)(=O)=O)C3)[C@H](C)[C@H]12	11 µM (active)
O=c1[nH]c(=O)n([C@H]2C[C@H](O)[C@@H](CO)O2)cc1F	inactive
Cc1cc(NS(=O)(=O)c2ccc(N)cc2)nc(C)n1	inactive
CCCCCCCCNC(C)C(O)c1ccc(SC(C)C)cc1 (stereo not given)	inactive
O=C1[C@H](CC[C@H](O)c2ccc(F)cc2)[C@@H](c2ccc(O)cc2)N1c1ccc(F)cc1	6.92 µM (active) and 9.52 µM (active)
CCN(CC)CCOC(=O)C(Cc1cccc2ccccc12)CC1CCCO1 (stereo not given)	inactive
CC(=O)O[C@]1(C(C)=O)CC[C@H]2[C@@H]3C=C(C)C4=CC(=O)CC[C@]4(C)[C@H]3CC[C@@]21C	12.3 µM (active)
CC(=O)Nc1ncc([N+](=O)[O-])s1	inactive
Cc1ncc(CO)c(C=O)c1O	inactive
Cc1cccc(C)c1NC(=O)c1ccccc1C(=O)O	inactive
CCN1CCN(C(=O)N[C@@H](C(=O)N[C@@H]2C(=O)N3C(C(=O)O)=C(CSc4nnnn4C)CS[C@H]23)c2ccc(O)cc2)C(=O)C1=O	inactive
O=C(Nc1ncc([N+](=O)[O-])s1)c1cccs1	9.77 µM (active)

SMILES	Potency
CCCCCCCCCCCCOCCOCCOCCOCCOCCOCCOCCOCCOCCO	21.9 µM (active)
COP(=O)(OC)OC(c1ccc(Cl)cc1)P(=O)(OC)OC (stereo not given)	inactive
O=C(O)CCNC(=O)c1ccccc1	inactive
COc1ccc2c(c1)c1c3n2CCN(C)C3=NCC1	inactive
Cc1ccc(-c2ncc(Cl)cc2-c2ccc(S(C)(=O)=O)cc2)cn1	inactive
COc1cc(C(=O)N2CCCCCCC2)cc(OC)c1OC	inactive
CC(=O)O[C@H]1C[C@@H]2CC[C@@H]3[C@H](CC[C@@]4(C)[C@H]3C[C@H]([N+]3(C)CCCCC3)[C@@H]4OC(C)=O)[C@@]2(C)C[C@@H]1N1CCCCC1	inactive
CCOC(=O)[C@@](C)(N)Cc1ccc(O)c(O)c1	inactive
c1ccc(-c2nc[nH]c2-c2ccccc2)cc1	inactive
CCC(C(=O)OCCOCCN(CC)CC)c1ccccc1 (stereo not given)	inactive
CCO[C@@H]1O[C@H](C(COCc2ccccc2)OCc2ccccc2)[C@H](OCc2ccccc2)[C@H]1O (stereo not given in full)	3.09 µM (active)
CCC1Nc2cc(Cl)c(S(N)(=O)=O)cc2S(=O)(=O)N1 (stereo not given)	inactive
CC(=O)N[C@@H](CCC(=O)O)C(=O)O	inactive
C[N+]12CCC(CC1)C(OC(=O)C(O)(c1ccccc1)c1ccccc1)C2 (stereo not given)	inactive
FC(F)(F)C(F)(F)C(F)(F)C(F)(F)C(F)(F)C(F)(F)C(F)(F)C(F)(F)Br	inactive
CC(=O)Nc1ccc(CC(=O)O)cc1	inactive
CC(C)=CCOc1ccc(/C=C/C(=O)c2ccc(OCC=C(C)C)cc2OCC(=O)O)cc1	15.5 µM (active)
CC(C)(C)NC[C@H](O)COc1cccc2c1CCCC2=O	inactive
CCN(CC)CCOc1ccccc1C(=O)CCc1ccccc1	inactive
CCN(CC)CCNC(=O)c1cc(Br)c(N)cc1OC	inactive
